Records with an inconclusive call do not appear. Values without a mark were called inactive. The source made the active and inactive calls. Calls follow the shape of the dose curve; as a rule, active = well fitted cell-killing curve with a large enough effect; inconclusive = small, poorly fitted or top-dose-only effect, or effect the other way; inactive = no such curve, though single readings can be large or run the other way. Non-standard residues stand in square brackets, D forms with d. Residues, ends and D or L forms follow the SMILES beside them. *: point of attachment. Sta = CC(C)C[C@H](N)[C@@H](O)CC(=O)O; Isovaleryl = CC(C)CC(=O)*
test: Quantitative High-Throughput drug screen in 47 multiple myeloma cell lines against the NCATS MIPE library collection: XG6_PLB cell viability assay (AID 1919865); settings: XG6 myeloma viability, CellTiter-Glo ATP luminescence, 48 h; series mostly up to 45.8 µM; viability (% of control): at the top concentration; also: nearly all actives have a fitted effect of over 40% in size
Source text: PI: Beverly A. Mock Ph.D.
Laboratory of Cancer Biology and Genetics,
Center for Cancer Research, National Cancer Institute,
National Institute of Health, Bethesda, Maryland
Drug resistance and disease progression are common in multiple myeloma (MM) patients, underscoring the need for new therapeutic combinations. […] We hypothesized that effective combinations would reduce MYC expression and enhance p16 activity. […] These preclinical data identify potentially useful drug combinations for evaluation in drug-resistant MM and reveal potential mechanisms of combined drug sensitivity.
Described herein is the primary MIPE qHTS used to cherrypick compounds. Validated compounds were then further tested for potential synergistic activiy.
[1] Peat TJ, Gaikwad SM, Dubois W, Gyabaah-Kessie N, Zhang S, Gorjifard S, Phyo Z, Andres M, Hughitt VK, Simpson RM, Miller MA, Girvin AT, Taylor A, Williams D, D'Antonio N, Zhang Y, Rajagopalan A, Flietner E, Wilson K, Zhang X, Shinn P, Klumpp-Thomas C, McKnight C, Itkin Z, Chen L, Kazandijian D, Zhang J, Michalowski AM, Simmons JK, Keats J, Thomas CJ, Mock BA. Drug combinations identified by high-throughput screening promote cell cycle transition and upregulate Smad pathways in myeloma. Cancer Lett. 2023 Aug 1;568:216284. doi: 10.1016/j.canlet.2023.216284. Epub 2023 Jun 24. PMID: 37356470; PMCID: PMC10408729.
SEQUENCE No. (e.g., 1, 2, 3, etc.); […] (e.g., Cells, Incubation, Reagent, etc.); VALUE and DESCRIPTION.
1; Cells; 5 uL; white, solid bottom 1536-well Greiner assay plate.
2; Compounds; 23 nL; Kalypsis pin tool (Wako USA) equipped with a 1536-well pin head to transfer to the assay plates.
3; Incubation; 48 hours; 37C incubation.
4; Reagent;5uL; CellTiter Glo (Promega).
5; Detector; 425V; Luminescence; Viewlux PerkinElmer.
NOTES (numbers refer to Sequence numbers above)
1. The cell-based screening methods employed in this study were like those previously published. Briefly, the corresponding myeloma cell lines were screened in 1,536-well plates with 500 cells, 5-uL per well for inhibition of cell viability (assessed by measuring ATP levels with CellTiterGlo).
2. NCATS MIPE 4.0 library of approved and investigational drugs were added using the Kalypsis pin tool. Wells treated with DMSO only for 100% viability and media only for 0% viability were used as controls.
3. The assay plates were covered and incubated for 48 hours in a 37C, 5% CO2 incubator with controlled humidity.
4. After 48 hours, CellTilter-GloTM luminescent substrate mix (Promega) reagent was added to the assay plate and plates we incubated for 5 min at room temperature.
5. Signal was measured as median relative luminescence units on a ViewLux (PerkinElmer) multiplate reader.
[1] Heske CM, Davis MI, Baumgart JT, Wilson K, Gormally MV, Chen L, Zhang X, Ceribelli M, Duveau DY, Guha R, Ferrer M, Arnaldez FI, Ji J, Tran HL, Zhang Y, Mendoza A, Helman LJ, Thomas CJ. Matrix Screen Identifies Synergistic Combination of PARP Inhibitors and Nicotinamide Phosphoribosyltransferase (NAMPT) Inhibitors in Ewing Sarcoma. Clin Cancer Res. 2017 Dec 1;23(23):7301-7311. doi: 10.1158/1078-0432.CCR-17-1121. Epub 2017 Sep 12. PMID: 28899971; PMCID: PMC6636827.
Potency is read from the fitted curve at half-maximal effect.

Row | SMILES | Potency | viability (% of control)
1 | Clc1ccc(C(Cn2ccnc2)OCc2ccsc2Cl)c(Cl)c1 (stereo not given) | 20.9 µM (active) | –
2 | N[C@@H](Cc1cc(I)c(Oc2cc(I)c(O)c(I)c2)c(I)c1)C(=O)O | – | 112%
3 | COc1cc2c(N3CCN(C(=O)Nc4ccc(OC(C)C)cc4)CC3)ncnc2cc1OCCCN1CCCCC1 | 18.7 µM (active) | –
4 | O=c1c(O)c(-c2cc(O)c(O)c(O)c2)oc2cc(O)cc(O)c12 | – | 130%
5 | O=C(NOCC1CC1)c1ccc(F)c(F)c1Nc1ccc(I)cc1Cl | 6.62 µM (active) | –
6 | Nc1nc(N)c(N=O)c(OCC2CCCCC2)n1 | 2.96 µM (active) | –
7 | COC(=O)C1=C(C)NC(C)=C(C(=O)OCCCN2CCC(c3ccccc3)(c3ccccc3)CC2)C1c1cccc([N+](=O)[O-])c1 (stereo not given) | – | 131%
8 | COc1cc(Nc2c(C#N)cnc3cc(OCCCN4CCN(C)CC4)c(OC)cc23)c(Cl)cc1Cl | 1.32 µM (active) | –
9 | CC(C)c1ccc2oc3nc(N)c(C(=O)O)cc3c(=O)c2c1 | – | 89.8%
10 | Cc1ccc(Nc2nccc(N(C)c3ccc4c(C)n(C)nc4c3)n2)cc1S(N)(=O)=O | 11.8 µM (active) | –
11 | Cc1cc2c(s1)Nc1ccccc1N=C2N1CCN(C)CC1 | – | 117%
12 | O=c1oc2cc(O)ccc2s1 | – | 85.5%
13 | CCCCCCCCOc1ccccc1C(=O)Nc1ccc(C(=O)OCC[N+](C)(CC)CC)cc1 | 16.6 µM (active) | –
14 | CCOC(=O)c1c(C)n(C)c2ccc(O)cc12 | – | 84.6%
15 | COC(=O)N[C@H](C(=O)N[C@@H](Cc1ccccc1)[C@@H](O)CN(Cc1ccc(-c2ccccn2)cc1)NC(=O)[C@@H](NC(=O)OC)C(C)(C)C)C(C)(C)C | – | 91.1%
16 | O=C(O)c1cc(=O)c2c(OCC(O)COc3cccc4oc(C(=O)O)cc(=O)c34)cccc2o1 | – | 79.5%
17 | O=P(O)(O)C(O)(Cn1ccnc1)P(=O)(O)O | – | 90.5% [at 23.2 µM]
18 | COCCCN1CCC(NC(=O)c2cc(Cl)c(N)c3c2OCC3)CC1 | 5.9 µM (active) | –
19 | Nc1ccc(S(N)(=O)=O)cc1 | – | 116%
20 | Cc1cc2cc3c(C)cc(=O)oc3c(C)c2o1 | 6.62 µM (active) | –

Row | SMILES | Potency | viability (% of control)
21 | Cc1ccc(C)c(OCCCC(C)(C)C(=O)O)c1 | 9.35 µM (active) | –
22 | Clc1ccc2c(N3CCN(CCCN4CCN(c5ccnc6cc(Cl)ccc56)CC4)CC3)ccnc2c1 | – | 105% [at 23.2 µM]
23 | COc1ccccc1N1CCN(CCN(C(=O)C2CCCCC2)c2ccccn2)CC1 | 1.48 µM (active) | –
24 | O=Nc1c(-c2c(O)[nH]c3cc(Br)ccc23)[nH]c2ccccc12 | 3.32 µM (active) | –
25 | CCC[C@@H]1C[C@@H](C(=O)N[C@@H]([C@H]2O[C@H](SC)[C@H](O)[C@@H](O)[C@H]2O)[C@@H](C)O)N(C)C1 | – | 93.5%
26 | CC(C)CC(=O)N[C@H](C(=O)N[C@H](C(=O)N[C@@H](CC(C)C)[C@@H](O)CC(=O)N[C@@H](C)C(=O)N[C@@H](CC(C)C)[C@@H](O)CC(=O)O)C(C)C)C(C)C (Isovaleryl-VV[Sta]A[Sta]-OH) | – | 96.8%
27 | O=C(O)c1cccc(-c2noc(-c3ccccc3F)n2)c1 | – | 111%
28 | CC(C)Oc1ccc2c(=O)c(-c3ccccc3)coc2c1 | – | 111%
29 | Clc1ccc(C(Cn2ccnc2)OCc2c(Cl)cccc2Cl)c(Cl)c1 (stereo not given) | 26.4 µM (active) | –
30 | C[C@@H](N)C1CCC(C(=O)Nc2ccncc2)CC1 (stereo not given in full) | 5.9 µM (active) | –
31 | CNC[C@H](O)c1ccc(O)c(O)c1 | – | 110% [at 92.2 µM]
32 | Cc1ccc(NC(=O)c2ccc(CN3CCN(C)CC3)cc2)cc1Nc1nccc(-c2cccnc2)n1 | 33.2 µM (active) | –
33 | C[C@H](Cn1cnc2c(N)ncnc21)OCP(=O)(O)O | – | 123%
34 | Cc1cc(C2CCCCC2)n(O)c(=O)c1 | 8.33 µM (active) | –
35 | CC1(C)CCC(C)(C)c2cc(NC(=O)c3ccc(C(=O)O)cc3)ccc21 | 5.26 µM (active) | –
36 | Cn1c(NCCN(CCO)CCCc2ccc([N+](=O)[O-])cc2)cc(=O)n(C)c1=O | 20.9 µM (active) | –
37 | CNC[C@@H](O)[C@@H](O)[C@H](O)[C@H](O)CO | – | 126%
38 | COC(=O)C1=C(C)NC(C)=C(C(=O)OC(C)C)C1c1cccc2nonc12 (stereo not given) | 5.9 µM (active) | –
39 | COc1cc(OC)c(C(=O)CCCN2CCCC2)c(OC)c1 | – | 105%
40 | O=C(NCCO[N+](=O)[O-])c1cccnc1 | – | 142%

Reference: PubChem BioAssay (NCATS)
